PubChem BioAssay (NCATS)
“And” between values parts separate entries of the source, which are not always exact repeats. Equal values may be shown once. Results filed as inconclusive are left out. The source made the active and inactive calls. The call rests on the fitted dose curve; in most records, active means well fitted cell-killing curve with a large enough effect; inconclusive means small, poorly fitted or top-dose-only effect; inactive means flat fitted curve, though single readings scatter.

test: Cellular viability qHTS for adrenocortical cancer (ACC) cell line NCI-H295R (AID 1963990); conditions: CellTiter-Glo ATP luminescence, 48 h; series mostly up to 46.1 µM; activity change, negative = viability loss: at the top concentration; further: nearly all actives have a fitted effect of over 60% in size
Source text: PI: Naris Nilubol, MD Surgical Oncology Program, National Cancer Institute (NCI) National Institute of Health (NIH), Bethesda, Maryland Adrenocortical cancer (ACC) is a rare malignancy with poor survival outcomes and few treatment options. Currently, mitotane is the only FDA-approved therapy for ACC. Although adjuvant radiation therapy is rarely utilized, it has the potential to improve survival in select cases. Through a quantitative high-throughput drug screen (qHTS), we identified auranofin (AF), a thioredoxin reductase (TXNRD) inhibitor, as a promising candidate drug. This study aims to evaluate whether AF can enhance the efficacy of radiation therapy in the treatment of ACC. Two human ACC cell lines, SW-13 and NCI-H295R, were screened using the National Center for Advancing Translational Sciences (NCATS) Pharmaceutical Collection (NPC) and the Mechanism Interrogation PlatE (MIPE) library (~4,991 compounds). CellTiter-Glo (Cat # G7570, Promega, Madison, WI) was utilized to measure cell viability. Described herein are the results of the corresponding viability assay.
PROTOCOL TABLE (as described by Inglese J, Shamu CE and Guy RK. 2007) SEQUENCE No. (e.g., 1, 2, 3, etc.); […] (e.g., Cells, Incubation, Reagent, etc.); VALUE; DESCRIPTION. 1; Cells; 5 uL; white, solid-bottom, 1536-well tissue-culture treated plates. 2; Time; overnight culture at 37C with 5% CO2. 3; Compounds and control; 23 nL; Kalypsis pin tool (Wako USA) equipped with a 1536-well pin head to transfer to the assay plates. 4; Time; 48 hours; 37C with 5% CO2. 5; Reagent; 4 uL; CellTiter-Glo luminescent substrate mix. 6; Time; 20 min at room temperature. 7; Detection; Luminescence; ViewLux plate reader NOTES (numbers refer to Sequence numbers above) 1. NCI-H295R cells were harvested from a T175 flask and resuspended in ITS-supplemented DMEM serum-free medium at a concentration of 300 000 cells/mL. Then 5 uL of resuspended cells were dispensed into each well of white, solid-bottom, 1536-well tissue-culture-treated plates using a multidrop combi dispenser. The plates were covered with stainless steel gasket lids. 2-3. The plates were cultured overnight at 37C with 5% CO2. Twenty-three nL of compounds (eight selected concentrations from the NPC / MIPE) or positive control (10 mM stock of bortezomib) in DMSO was transferred to each well of the assay plate using a pin tool (Kalypsys, San Diego, CA, USA). The final concentration of the compounds in the 5 uL assay volume ranged from 0.5 nM to 46 uM. 4-6. After 48 hours of incubation at 37C and 5% CO2, 4 uL of CellTilter-Glo luminescent substrate mix (Promega, Madison, WI, USA) was added to each well. Then the plates were incubated for 20 minutes at room temperature. 7. After incubation, luminescence was measured using a ViewLux plate reader (PerkinElmer, Waltham, MA, USA) with a clear filter was used to measure the number of metabolically competent cells. To determine compound activity in the qHTS assay, the titration-response data for each sample was plotted and modeled by a four-parameter logistic fit yielding IC50 and efficacy (maximal response) values. Raw plate reads for each titration point were normalized relative to positive control ([…], 100% inhibition) and DMSO-only wells (basal, 0%). REFERENCES: Inglese J, Shamu CE and Guy RK, Reporting data from high throughput screening of small molecule libraries, Nature Chemical Biology, 2007, 3(8): 438-441. doi.org/10.1038/nchembio0807-438.

For `CCc1oc2ccccc2c1C(=O)c1cc(I)c(O)c(I)c1`, which Potency is on record?
Its Potency is 6.51 µM (active).

With `CN1C(=O)[C@@H](NC(=O)c2n[nH]c(Cc3ccccc3)n2)COc2ccccc21` as the compound, how does the “activity change, negative = viability loss” value read?
The value was -10.5% (inactive).

Which “activity change, negative = viability loss” value does the source give for `CCC(C(=O)OCCN1CCOC(c2ccccc2)C1C)c1ccccc1` (stereo not given) here?
Its value is -8.35% (inactive).

For `O=C(Nc1ccc(F)c(C(F)(F)F)c1)Nc1nnc(-c2ccncc2)s1`, which “activity change, negative = viability loss” value is on record?
Its value is 0.94% (inactive).

Which Potency does the source give for `O=C1C(Cl)=C(NCCN2CCOCC2)C(=O)c2ncccc21` here?
The Potency was 3.98 µM (active).

For `CN1[C@@H]2CC[C@H]1CC(NC(=O)n1c(=O)[nH]c3ccccc31)C2` (stereo not given in full), which “activity change, negative = viability loss” value is on record?
Its value is -14.6% (inactive).

With `CC[C@@H](C)Nc1cc(C(=O)NC2CC3CC[C@@H](C2)N3c2ccc(C(=O)C3CC3)cn2)c(C)cc1C(N)=O` (stereo not given in full) as the compound, how does the Potency read?
Its Potency is 0.355 µM (active).

For `CC(C)NNC(=O)c1ccncc1`, which “activity change, negative = viability loss” value is on record?
The value was -3.6% (inactive).

For `COc1cc2c(NC3CCN(C(C)C)CC3)nc(C3CCCCC3)nc2cc1OCCCN1CCCC1`, which Potency is on record?
Its Potency is 12.6 µM (active).

Which “activity change, negative = viability loss” value does the source give for `CC(=O)OCC1=C(C(=O)O)N2C(=O)[C@@H](NC(=O)Cc3cccs3)[C@H]2SC1` here?
The value was -6.48% (inactive).

For `CC(C)(S)[C@@H](N)C(=O)O`, which activity change, negative = viability loss is on record?
The activity change, negative = viability loss was -1.21% [at 3.81 µM] (inactive).

With `OCc1ccc(Cl)cc1Cl` as the compound, how does the “activity change, negative = viability loss” value read?
The value was -25.2% (inactive).

With `CC(C)NCC(O)c1ccc(NS(C)(=O)=O)cc1` (stereo not given) as the compound, how does the “activity change, negative = viability loss” value read?
Its value is -11.7% (inactive).

With `NCCCNCCSP(=O)(O)O` as the compound, how does the activity change, negative = viability loss read?
The activity change, negative = viability loss was 0.548% [at 9.17 µM] (inactive).

For `CC1=C2[N-][C@H]([C@H](CC(N)=O)[C@@]2(C)CCC(=O)NC[C@@H](C)OP(=O)([O-])O[C@H]2[C@@H](O)[C@@H](n3cnc4cc(C)c(C)cc43)O[C@@H]2CO)[C@]2(C)N=C(C(C)=C3N=C(C=C4N=C1[C@@H](CCC(N)=O)C4(C)C)[C@@H](CCC(N)=O)[C@]3(C)CC(N)=O)[C@@H](CCC(N)=O)[C@]2(C)CC(N)=O.O.[Co+2]`, which “activity change, negative = viability loss” value is on record?
The value was -16.5% (inactive).

With `Cn1c(NC[C@@H](N)Cc2ccccc2)nc(-c2ccncc2)c(-c2ccc3ccccc3c2)c1=O` as the compound, how does the Potency read?
The Potency was 31.6 µM (active).

Which “activity change, negative = viability loss” value does the source give for `CC(C)C(N)C(=O)OCC(CO)OCn1cnc2c(=O)[nH]c(N)nc21` (stereo not given) here?
The value was -14% (inactive).

Which “activity change, negative = viability loss” value does the source give for `COC(=O)[C@@H](N)Cc1ccc(O)c(O)c1` here?
Its value is -8.67% (inactive).

Which “activity change, negative = viability loss” value does the source give for `COc1ccc(S(=O)(=O)Nc2nnc(CC(C)C)s2)cc1` here?
Its value is -6.9% (inactive).

Which “activity change, negative = viability loss” value does the source give for `C[C@@H]1C[C@H]2[C@@H]3C[C@H](F)C4=CC(=O)C=C[C@]4(C)[C@@]3(F)[C@@H](O)C[C@]2(C)[C@@]1(O)C(=O)CO` here?
Its value is 1.56% (inactive).

With `CCn1c(=O)c(-c2ccn[nH]2)cc2c(C)nc(N)nc21` as the compound, how does the Potency read?
Its Potency is 7.08 µM (active).

With `NC(=O)NS(=O)(=O)c1ccc(Cl)cc1` as the compound, how does the “activity change, negative = viability loss” value read?
The value was -23.3% (inactive).

For `Cc1cccc(Oc2cnc(=O)[nH]c2)c1`, which “activity change, negative = viability loss” value is on record?
The value was -7.5% (inactive).

With `CC(C)(C)C(=O)CN1C(=O)[C@H](NC(=O)Nc2cccc(C(=O)O)c2)CN(C2CCCCC2)c2ccccc21` as the compound, how does the “activity change, negative = viability loss” value read?
Its value is 3.71% (inactive).

For `OCCNC1CCCc2c1[nH]c1ccc(-c3ccccc3)cc21` (stereo not given), which Potency is on record?
The Potency was 7.08 µM (active).

Which “activity change, negative = viability loss” value does the source give for `CCCCCCCC(=O)OCC(O)CO` (stereo not given) here?
The value was -16.6% (inactive).

With `COc1cc([C@@H]2c3cc4c(cc3[C@@H](O[C@@H]3O[C@@H]5CO[C@@H](c6cccs6)O[C@H]5[C@H](O)[C@H]3O)[C@H]3COC(=O)[C@H]23)OCO4)cc(OC)c1O` as the compound, how does the Potency read?
The Potency was 7.08 µM (active).

For `CN1C(=O)N[C@@H](Cc2c[nH]c3c(Cl)cccc23)C1=O`, which “activity change, negative = viability loss” value is on record?
The value was 0.691% (inactive).

For `FC(F)(F)c1ccc(CNc2ccc(Cc3c[nH]c4ncc(Cl)cc34)cn2)cn1`, which “activity change, negative = viability loss” value is on record?
The value was -29.5% (inactive).

For `COCCc1ccccn1`, which “activity change, negative = viability loss” value is on record?
The value was 0.671% (inactive).

For `O=C(O)c1cc(O)c(O)c(O)c1`, which “activity change, negative = viability loss” value is on record?
Its value is -16.3% (inactive).

With `CCNC(=O)NCc1cccc(Cl)c1` as the compound, how does the “activity change, negative = viability loss” value read?
Its value is -11% (inactive).

With `CC(=O)N(c1onc(C)c1C)S(=O)(=O)c1ccc(N)cc1` as the compound, how does the “activity change, negative = viability loss” value read?
The value was -8.04% (inactive).

Which Potency does the source give for `OC(c1cc(C(F)(F)F)nc2c(C(F)(F)F)cccc12)C1CCCCN1` (stereo not given) here?
The Potency was 25.1 µM (active).

For `CCn1ccc(NS(=O)(=O)c2ccc(N)cc2)nc1=O`, which “activity change, negative = viability loss” value is on record?
Its value is -13.3% (inactive).

For `NC(=O)c1cc[n+](CC2=C(C(=O)[O-])N3C(=O)[C@@H](NC(=O)Cc4cccs4)[C@H]3SC2)cc1`, which “activity change, negative = viability loss” value is on record?
Its value is 0.361% (inactive).

For `Nc1ccn(C[C@@H](CO)OCP(=O)(O)O)c(=O)n1`, which activity change, negative = viability loss is on record?
Its activity change, negative = viability loss is 1.71% [at 9.17 µM] (inactive).

With `COc1cccc2c(NCc3ccccc3)nc(-n3c(N)nc4ccccc43)nc12` as the compound, how does the Potency read?
Its Potency is 5.62 µM (active).

Which Potency does the source give for `COc1cc(NS(C)(=O)=O)ccc1Nc1c2ccccc2nc2ccccc12` here?
Its Potency is 8.91 µM (active).

Which Potency does the source give for `CC(C)C[C@H](NC(=O)[C@H](CCc1ccccc1)NC(=O)CN1CCOCC1)C(=O)N[C@@H](Cc1ccccc1)C(=O)N[C@@H](CC(C)C)C(=O)[C@@]1(C)CO1` here?
Its Potency is 65.1 nM (active) and 63.1 nM (active).
